Measurements reported in the supplement of paper PMC6555819.

system: RXRa homodimer (NR concentration 180 nM); experiment: PBM binding z-score (relative to random genomic background probes); higher = stronger binding; sequences stand for … in GC…GCGATTGACAGCGTAGAATGAAGG
Method in brief: (§1)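 Ligand-free nuclear receptor dimers were bound for 1 h to custom Agilent 4×180K protein-binding microarrays. Detection used antibodies against each partner (one per run). Binding z-scores rest on regression-normalized fluorescence, with random background probes as the reference.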

| Sequence | PBM binding z-score |
| --- | --- |
| CTCGAATGGTCGTGCTCAGGTGAGTATACCAAAC | -0.189 |
| CCTGCTAGGTCATGGTCAGCTAGTCTACAGTATG | 2.76 |
| GCTTGTAGATCAAGGTTAAGAATGACTAAGCTAA | 0.859 |
| CCTATTAGTTGACCATAAGCGCAACCGAAGCTCG | 0.371 |
| CGGACTGGGGCATAAGGTTACCATAAGCCAGCCC | 1.29 |
| CCTGCTAGGTCATGGTCGGCTAATCTACAGTATG | 2.82 |
| CCTAACGGGTCACGAGGTTATAGCACGACGAGCG | 6.09 |
| CTACCAAGGTGAACAAGGTCGTTGTTTACTATTC | 1.9 |
| TCATATAGGTAACGGTGAAAGTCGAACGATATGA | 0.79 |
| CGTCCAAGGTCTGAGAGGTCAGTGAATGCCGAGT | 2.29 |
| CTACCAAGTTGAACAAGGTCGTTGATTACTATTC | 1.15 |
| ATCTCTAGGTAAGACTCAGTTCAGTTAAGAACGC | -0.175 |
| TCTATTAGTTGATTGGGGCAACCGAAACAGCGGA | 0.882 |
| AGAATGAGGTTATACGTAGCTCAGGGAAGAAAGT | 1.86 |
| ATCTCTATGTAAAGATAGTTCAGTGAATGCAAAT | 0.467 |
| CCTCGCAGGCCAGGGTCACTCAAGCATTTCGCTT | 3.06 |
| ATATGTAGGTTAAGGTTCATTCAGGTTGGTTCGC | 3.38 |
| TAGCCTAGGTCATTGGGCCAGCATAGTACGCATC | 3.01 |
| TCTTGTAGGTCAGCAGGTTAAGAAAGCTGGCCAA | 3.23 |
| CCTACTGGGCCACGAAAGGTCAGTGATTCAGTGA | 3.1 |

| Sequence | PBM binding z-score |
| --- | --- |
| CCGACTGGGGCATAAGATTACCATAAGCCAGCCC | -0.0512 |
| ATATGTAGGTTACATTCGGGTCATTCAGGCTATG | 3.03 |
| ACTCGGACGACAAAGGTCAGAGCTACGCCAGTGA | 4.83 |
| GCTAGCTGGTCAGTAAAAGGTCACACACCGGTCG | 5.62 |
| CCGACTGGGGTATAAGGTTACCATAAGCCAGCCC | 1.11 |
| TCATATAGGTAAAGGTGAAATTCGAACGATATGA | 2.19 |
| CGTCCAAGGTAAAAGGTCAGTGAAGAGATGACGG | 5.53 |
| AGTCAAAGTACAGGACGAGGTAACGTAAAGCACG | 0.598 |
| CCTACTGGGCCATCAGGTTATTGATATCAACGTT | 0.0138 |
| TAGCCTAGGTCATTCAGAGGCCAGTATAGAAAGC | 2.87 |
| CCTACAGGGCCATTCAGAGGTCATTGATCATATG | 3.85 |
| CGTCCAAGGTCAATGCTAGGTCAGTGGAAGCATT | 4.86 |
| GCTGCTAGGTCAGGCTGGTCAGCTAACGGGTACG | 1.07 |
| TCTAGTTGGTCCAAGGTCACACACTCGAAATGCG | 4.39 |
| CATACAGGGTCAGCTAGGCCATAGTAGGGACGGC | 4.53 |
| CCTCGGAGGACAACAGGACGTCAGAGCTGCCAGA | -0.244 |
| TCGAGTAGGTTAGTCGGGGCAATCAGCCAACATA | 0.0944 |
| CGTCGAAGGTCAGCAGGTCAGTGAAAGCGACGTG | 5.06 |
| TAGCCTAGGTCATTCAGGGGCCCGTATAGAAAGC | 2.77 |
| GCTAGCAAGCCATTTGGGTCACTCAATGACGGGC | 0.56 |

system: THRa:RXRa (NR concentration 90 nM, RXRa partner concentration 90 nM); experiment: as above
Method in brief: as §1

| Sequence | PBM binding z-score |
| --- | --- |
| CTCGAATGGTCGTGCTCAGGTGAGTATACCAAAC | 1.11 |
| CCTGCTAGGTCATGGTCAGCTAGTCTACAGTATG | 3.03 |
| GCTTGTAGATCAAGGTTAAGAATGACTAAGCTAA | 1.08 |
| CCTATTAGTTGACCATAAGCGCAACCGAAGCTCG | 0.364 |
| CGGACTGGGGCATAAGGTTACCATAAGCCAGCCC | 2.18 |
| CCTGCTAGGTCATGGTCGGCTAATCTACAGTATG | 3.01 |
| CCTAACGGGTCACGAGGTTATAGCACGACGAGCG | 3.44 |
| CTACCAAGGTGAACAAGGTCGTTGTTTACTATTC | 3.23 |
| TCATATAGGTAACGGTGAAAGTCGAACGATATGA | -0.0623 |
| CGTCCAAGGTCTGAGAGGTCAGTGAATGCCGAGT | 2.52 |
| CTACCAAGTTGAACAAGGTCGTTGATTACTATTC | 2.77 |
| ATCTCTAGGTAAGACTCAGTTCAGTTAAGAACGC | 1.44 |
| TCTATTAGTTGATTGGGGCAACCGAAACAGCGGA | 0.545 |
| AGAATGAGGTTATACGTAGCTCAGGGAAGAAAGT | 1.81 |
| ATCTCTATGTAAAGATAGTTCAGTGAATGCAAAT | 0.271 |
| CCTCGCAGGCCAGGGTCACTCAAGCATTTCGCTT | 2.84 |
| ATATGTAGGTTAAGGTTCATTCAGGTTGGTTCGC | 2.49 |
| TAGCCTAGGTCATTGGGCCAGCATAGTACGCATC | 2.76 |
| TCTTGTAGGTCAGCAGGTTAAGAAAGCTGGCCAA | 1.97 |
| CCTACTGGGCCACGAAAGGTCAGTGATTCAGTGA | 3.1 |

| Sequence | PBM binding z-score |
| --- | --- |
| CCGACTGGGGCATAAGATTACCATAAGCCAGCCC | -0.577 |
| ATATGTAGGTTACATTCGGGTCATTCAGGCTATG | 3.99 |
| ACTCGGACGACAAAGGTCAGAGCTACGCCAGTGA | 2.75 |
| GCTAGCTGGTCAGTAAAAGGTCACACACCGGTCG | 3.34 |
| CCGACTGGGGTATAAGGTTACCATAAGCCAGCCC | 2.02 |
| TCATATAGGTAAAGGTGAAATTCGAACGATATGA | 1.37 |
| CGTCCAAGGTAAAAGGTCAGTGAAGAGATGACGG | 3.28 |
| AGTCAAAGTACAGGACGAGGTAACGTAAAGCACG | 1.39 |
| CCTACTGGGCCATCAGGTTATTGATATCAACGTT | 0.797 |
| TAGCCTAGGTCATTCAGAGGCCAGTATAGAAAGC | 3.14 |
| CCTACAGGGCCATTCAGAGGTCATTGATCATATG | 3.38 |
| CGTCCAAGGTCAATGCTAGGTCAGTGGAAGCATT | 4.32 |
| GCTGCTAGGTCAGGCTGGTCAGCTAACGGGTACG | 1.63 |
| TCTAGTTGGTCCAAGGTCACACACTCGAAATGCG | 4.31 |
| CATACAGGGTCAGCTAGGCCATAGTAGGGACGGC | 3.22 |
| CCTCGGAGGACAACAGGACGTCAGAGCTGCCAGA | 0.648 |
| TCGAGTAGGTTAGTCGGGGCAATCAGCCAACATA | 2.38 |
| CGTCGAAGGTCAGCAGGTCAGTGAAAGCGACGTG | 2.88 |
| TAGCCTAGGTCATTCAGGGGCCCGTATAGAAAGC | 3.61 |
| GCTAGCAAGCCATTTGGGTCACTCAATGACGGGC | 1.51 |
